Measurements reported in PubChem BioAssay AID2540 (Sanford-Burnham Center for Chemical Genomics, 2010).
The campaign covered roughly 330,000 compounds. About 4,100 (1.2%) were called active. Cut-off read from the data, not from the text of the source: active = inhibition above about 50%; inactive = the rest. The sample as a whole holds a higher share of actives than the screen did.

Each molecule was assayed against Sentrin-specific protease 8 (Homo sapiens) (UniProt Q96LD8) (assay: blockers of human SENP8 peptidase activity – biochemical, luminescence, primary screen (AID 2540)). Settings: purified SENP8, Z-RLRGG-aminoluciferin cleavage, at 10 µM, active compounds read high.
Sequence of Sentrin-specific protease 8 (Homo sapiens) (Q96LD8 whole entry, looked up): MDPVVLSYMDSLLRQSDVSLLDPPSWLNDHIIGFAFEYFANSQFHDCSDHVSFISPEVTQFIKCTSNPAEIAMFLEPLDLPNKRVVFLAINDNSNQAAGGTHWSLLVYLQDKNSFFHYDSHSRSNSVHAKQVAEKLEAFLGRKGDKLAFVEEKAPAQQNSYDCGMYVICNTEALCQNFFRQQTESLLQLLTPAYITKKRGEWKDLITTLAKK

Structure (SMILES)	inhibition
CC(=O)Nc1ccc(/C=C/C(=O)c2ccccc2)cc1	-16.7% (inactive)
CC(=O)c1ccc(NC(=O)c2ccc3c(Cl)c4c(nc3c2)CCCC4)cc1	-0.476% (inactive)
O=c1oc2ccccc2cc1-c1cn(-c2ccccc2)c(=S)[nH]1	-12.9% (inactive)
O=S(=O)(NCC1CCCO1)c1cnc(Cl)c(Cl)c1 (centres undefined)	3.51% (inactive)
COc1ccccc1NC(=O)C1=C(C)Nc2nc3ccccc3n2C1c1cccs1 (centres undefined)	-5.43% (inactive)
c1ccc(-c2cc(-c3ccccc3)[nH]n2)cc1	58.4% (active)
CN(Cc1c(F)cccc1Cl)C(=O)CNC(=O)c1ccc2c(c1)OCO2	-2.64% (inactive)
CCCn1c(SCC(=O)c2ccc3c(c2)OCCO3)nnc1C(C)C	1.93% (inactive)
CN1CCN(c2ncc3c(n2)CC(c2ccccc2F)CC3=O)CC1 (centres undefined)	-5.2% (inactive)
O=[N+]([O-])c1ccc(C=Nc2ccc(Cl)cc2Cl)s1	59.6% (active)
CCN1CCN(c2nc(Nc3cccc(F)c3)nc(N)c2[N+](=O)[O-])CC1	-4.79% (inactive)
O=C(COC(=O)c1cnccn1)Nc1cccc2ccccc12	1.04% (inactive)
CCc1cc(C(=O)Nc2nnc(C3CC3)s2)sc1C	2.73% (inactive)
O=C(Nc1nnc(S(=O)(=O)N2CCOCC2)s1)c1cccc(Br)c1	6.23% (inactive)
O=C(CCNC(=O)c1ccccc1Cl)NCc1ccco1	-2.13% (inactive)
CC(C)N(C(=O)Cn1c(SCC(=O)N2CCN(c3ccccc3)CC2)nc2ccccc21)C(C)C	3.06% (inactive)
COCCOC(=O)c1sc(=S)n(CCOC)c1N	-1.86% (inactive)
O=c1c(-c2ccccc2)cnc2n1CCS2	6.64% (inactive)
O=C(Nc1ccc2c(c1)OCCO2)c1ccoc1	-5.62% (inactive)
Cc1cc(Nc2ccc(Br)cc2)nc2ccccc12	-6.96% (inactive)
Clc1ccc(CSc2nnc([C@@H]3CCCN3)o2)cc1	-0.161% (inactive)
CCOC(=O)c1cc2cc3ccccc3cc2oc1=O	-4.84% (inactive)
COc1ccc(-c2nc(-c3ccccc3)no2)c(OC)c1	98% (active)
N#Cc1ccc(S(=O)(=O)NCC(=O)OCC(=O)NCCc2ccccc2)cc1	2.9% (inactive)
Cc1ccc(-n2[nH]c(C)c(/C=N/NC(=O)c3cccc([N+](=O)[O-])c3)c2=O)cc1C	-5.78% (inactive)

Structure (SMILES)	inhibition
CN1CCC(N(C)S(=O)(=O)c2ccc(NC(=O)c3cccc(C#N)c3)cc2)CC1	-1.55% (inactive)
COc1ccccc1N1CC(O)=C(c2nc3ccccc3s2)C1=N	-8.72% (inactive)
COc1cccc(-c2nnc(SCCOc3ccc4c(C)cc(=O)oc4c3)o2)c1	1.03% (inactive)
COc1cc(/C=N/Nc2nc3ccccc3s2)ccc1O	76% (active)
O=C(Nc1ccccc1C(=O)N1CCOCC1)c1ccc(CSc2ccccc2)cc1	-3.32% (inactive)
Cc1ccc(N(C(=O)c2ccc(S(=O)(=O)N(C)C)cc2)C2C=CS(=O)(=O)C2)cc1 (centres undefined)	-5.23% (inactive)
CSC1=N/C(=C\C=C\c2cccs2)C(=O)S1	53.6% (active)
Cc1ccc2cc(/C=N/Nc3ccc(C(=O)O)cc3)c(Cl)nc2c1	-3.31% (inactive)
N#C/C=C1\Sc2ccccc2C(=O)N1CC(=O)N1CCN(S(=O)(=O)c2ccccc2)CC1	-2.48% (inactive)
CC(=O)c1ccccc1NC(=O)CC1(CC(=O)O)CCCCC1	1.06% (inactive)
COC(=O)c1ccc(NCC(=O)c2ccccc2)cc1	92.3% (active)
CN(C(=O)Nc1ccc(Cl)cc1)n1cnc2ccccc2c1=O	-6.28% (inactive)
COc1ccc(C/C(C)=N/NC(=O)c2cc(C)oc2C)cc1	-5.88% (inactive)
Cc1ccc(-n2ncc3c(Nc4cccc(C(=O)O)c4)ncnc32)cc1	90.4% (active)
c1ccc(-c2noc(-c3cccs3)n2)nc1	88.9% (active)
Cc1ccccc1NCC(=O)N/N=C\c1ccc([N+](=O)[O-])s1	33% (inactive)
O=C(NCCOc1cccnc1)c1ccc(OC2CCN(Cc3ccccn3)CC2)cc1	-5.27% (inactive)
CC(=C/c1ccccc1)/C=N/NC(=O)c1cc(C)oc1C	73.3% (active)
COc1ccc(C(=O)Nc2ccc3c(c2)OCO3)cc1OC	77.5% (active)
CSc1ccc(/C=N/NC(=O)c2cccc(Cl)c2)cc1	89.4% (active)
COc1ccc(C(=O)OCC(=O)c2ccc(C)c(S(=O)(=O)N3CCOCC3)c2)cc1OC	-6.51% (inactive)
CC(C)CC(=O)N/C(N)=N/c1nc2ccccc2s1	17% (inactive)
CC(C)CCN(C(=O)c1csnn1)C(C(=O)NC1CCCC1)c1ccccc1 (centres undefined)	-0.251% (inactive)
CC(=O)c1ccc(OCCCC(=O)Nc2ccc(C)c(S(=O)(=O)N3CCOCC3)c2)cc1	8.63% (inactive)
